From PubChem BioAssay (Tox21)
Inconclusive results are not listed. Activity calls are given as the source filed them. Unless noted, the call rests on the fitted dose curve.

Assays:
[1] = Nuclear factor erythroid 2-related factor 2/antioxidant responsive element (Nrf2/ARE) small molecule agonists: qHTS cell viability counter screen in human keratinocytes (AID 1919968; active means well fitted curve in the direction sought with a large enough effect in the repeat runs; an effect the other way counts as inactive or inconclusive; further: nearly all actives have a fitted effect of over 55% in size; further: potency means the concentration at half of the fitted maximal effect)
Outline: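 KeratinoSens HaCaT cells, 1,500/well, preincubated 5 h, then exposed to compounds in DMSO for 23 h at 37 C/5% CO2. Viability read as CellTiter-Fluor fluorescence after 1 h, in the same wells as the ARE-luciferase read.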

[2] = Nuclear factor erythroid 2-related factor 2/antioxidant responsive element (Nrf2/ARE) small molecule agonists: luciferase reporter gene qHTS assay in human keratinocytes (AID 1919969); further: nearly all actives have a fitted effect of over 35% in size; further: potency means the concentration at half of the fitted maximal effect
[3] = target: Gonadotropin-releasing hormone receptor (Homo sapiens) (UniProt P30968); assay: Human gonadotropin-releasing hormone receptor (GnRHR) small molecule agonists, calcium flux assay in GnRHR-HEK293 cells (AID 1920063); further: nearly all actives have a fitted effect of over 35% in size
Outline: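 HEK293 cells stably expressing human GnRHR were dye-loaded for 1 h at 37 C. Compound was added in agonist mode and fluorescence (Ex/Em 480/540) recorded kinetically for 3 min. Fifteen concentrations, triplicates.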

[4] = target: KiSS-1 receptor (Homo sapiens) (UniProt Q969F8); assay: Human kisspeptin (KISS1R) small molecule agonists, calcium flux assay in KISS1R-HEK293 cells (AID 1920064; active means well fitted curve in the direction sought with a large enough effect in the repeat runs; an effect the other way counts as inactive or inconclusive)
Outline: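 HEK293 cells stably expressing human KISS1R were loaded with calcium dye for 1 h at 37 C, then given compound; fluorescence (Ex/Em 480/540) was read kinetically for 3 min. Fifteen concentrations, triplicate.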

[5] = G protein-coupled receptor (GPCR) small molecule agonists, calcium flux assay: HEK293 wild type cell line counter screen (AID 1920065)
Outline: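 Wild-type HEK293 cells plated 18 h, loaded with calcium dye 1 h at 37 C, then compounds added in agonist mode (ATP as positive control). Kinetic fluorescence Ex/Em 480/540 recorded 3 min at 1 sec intervals; 15 concentrations, triplicate.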

[6] = p53 small molecule agonists, cell-based qHTS assay with human liver microsomes (AID 1963577)
Outline: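 Fluorescence of the beta-lactamase reporter in p53RE-bla cells, detected with LiveBLAzer substrate (2 h, room temperature, dark), served as the read-out after 16 h compound exposure at 37 C with human liver microsomes and NADPH, each 0.5 mg/mL final.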

[7] = p53 small molecule agonists, cell-based qHTS assay with rat liver microsomes (AID 1963578)
Outline: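 Cells carrying a p53 response element–beta-lactamase reporter were plated and rested 5 h, then dosed with compound in DMSO plus rat liver microsomes and NADPH, each at 0.5 mg/mL final. After 16 h at 37 C, LiveBLAzer substrate was added for 2 h.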

[8] = p53 small molecule agonists, cell-based qHTS assay with human liver microsomes: qHTS cell viability counter screen (AID 1963579); further: nearly all actives have a fitted effect of over 45% in size
Outline: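 Cytotoxicity counter screen: p53RE-bla, 4,000 cells/well; 5 h settle, 37 C/5% CO2; cpd + HLM 0.5 mg/mL + NADPH 0.5 mg/mL (final); 16 h, 37 C; CellTiter-Glo, 30 min RT, luminescence.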

[9] = p53 small molecule agonists, cell-based qHTS assay with rat liver microsomes: qHTS cell viability counter screen (AID 1963580); further: nearly all actives have a fitted effect of over 45% in size
Outline: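 In HCT-116 cells carrying a p53 response element-bla reporter, compounds were metabolically activated in situ by rat liver microsomes with NADPH over 16 h. Cell ATP content then served as the cytotoxicity measure.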

[10] = p53 small molecule agonists, cell-based qHTS assay: qHTS cell viability counter screen (AID 1963581); further: nearly all actives have a fitted effect of over 45% in size
Outline: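 p53RE-bla HCT-116 cells, compounds added 5 h after plating and incubated 16 h at 37 C. Cytotoxicity measured in the same wells as intracellular ATP by CellTiter-Glo luminescence after 30 min at room temperature.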

[11] = target: 5-hydroxytryptamine receptor 2A (Homo sapiens) (UniProt P28223); assay: 5-hydroxytryptamine receptor 2A (HTR2A) small molecule antagonists, cell-based qHTS assay (AID 1963586); further: nearly all actives have a fitted effect of over 45% in size
Outline: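 Antagonist-mode intracellular calcium assay: DOI (4 nM) added after 5 min compound pre-incubation at room temperature to dye-loaded HTR2A-CHO cells. Fluorescence followed for 3 min, sampled every second.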

[12] = target: 5-hydroxytryptamine receptor 2A (Homo sapiens) (UniProt P28223); assay: 5-hydroxytryptamine receptor 2A (HTR2A) small molecule agonists, cell-based qHTS assay (AID 1963587); further: nearly all actives have a fitted effect of over 30% in size
Outline: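 HTR2A-CHO cells, plated 18 h at 37 C/5% CO2, dye-loaded 1 h at 37 C; compounds in DMSO added by pin tool (agonist mode). Intracellular calcium flux read as kinetic fluorescence on FDSS over 2 min at 1 s intervals.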

[13] = target: Muscarinic acetylcholine receptor M1 (Homo sapiens) (UniProt P11229); assay: Cholinergic receptor muscarinic 1 (CHRM1) small molecule antagonists, cell-based qHTS assay (AID 1963588); further: nearly all actives have a fitted effect of over 40% in size
Outline: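 CHRM1-CHO calcium-flux assay, antagonist mode. Cells were seeded 18 h, dye-loaded 1 h at 37 C and given compound for 5 min at RT, then acetylcholine was added at 50nM. FDSS fluorescence was read 3 min; 15 concentrations, three runs.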

[14] = target: Muscarinic acetylcholine receptor M1 (Homo sapiens) (UniProt P11229); assay: Cholinergic receptor muscarinic 1 (CHRM1) small molecule agonists, cell-based qHTS assay (AID 1963589); further: nearly all actives have a fitted effect of over 35% in size
Outline: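 CHO cells stably expressing human CHRM1 were loaded with calcium dye for 1 h at 37 C, then compound was added in agonist mode. Intracellular calcium fluorescence was followed kinetically at 1 s intervals. Fifteen concentrations were tested in three independent runs.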

[15] = cAMP Responsive Elements (CRE) small molecule antagonists, cell-based qHTS assay (AID 1963591; active means well fitted inhibition curve with a large enough effect in the signal ratio in the repeat runs, not every such curve was filed as active; the % refers to the signal ratio)
Outline: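 CRE-bla HEK293T cells plated 18 h, then given compound plus NKH477 at 0.25 uM final for 3 h at 37C. Beta-lactamase reporter read with LiveBLAzer B/G FRET substrate after 2 h at room temperature.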

[16] = target: Beta-2 adrenergic receptor (Homo sapiens) (UniProt P07550); assay: Adrenergic beta2 receptor (ADRB2) small molecule antagonists, cell-based qHTS assay (AID 1963592); further: series mostly up to about 92 µM; nearly all actives have a fitted effect of over 50% in size
Outline: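 Cells (CHO, stable ADRB2 overexpression) incubated 18-20hr at 37C; compounds added from DMSO; agonist mix (1nM isoproterenol, 100uM IBMX, 25uM Ro-20-1724) added; 0.5hr RT; d2-cAMP and anti-cAMP-cryptate added; 1hr RT; 665/615 nm read.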

[17] = target: D(2) dopamine receptor (Homo sapiens) (UniProt P14416); assay: Dopamine D2 receptor (DRD2) small molecule agonists, cell-based qHTS assay (AID 1963594); further: nearly all actives have a fitted effect of over 35% in size
Outline: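 HEK293 cells stably expressing DRD2 were cultured 24 h at 37 C, then given Ro20-1724 (0.1 mM final) and compounds for 10 min at room temperature. NKH477 (200nM) was then added for 30 min. cAMP was read by HTRF.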

[18] = target: D(2) dopamine receptor (Homo sapiens) (UniProt P14416); assay: Dopamine D2 receptor (DRD2) small molecule antagonists, cell-based qHTS assay (AID 1963595; active means well fitted inhibition curve with a large enough effect in the signal ratio in the repeat runs, with a control signal flat; the % refers to the signal ratio)
Outline: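 Stable D2 receptor HEK293 line, 24 h after seeding. Compound preincubated 10 min, then quinpirole (12 nM) with forskolin analogue NKH477 (200 nM), 30 min, room temperature. Detection by time-resolved FRET of cAMP.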

[19] = p53 small molecule agonists, cell-based qHTS assay (AID 1963582; active means well fitted activation curve with a large enough effect in the signal ratio in the repeat runs, not every such curve was filed as active; the % refers to the signal ratio)
Outline: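 p53RE-bla reporter cells, compounds added in DMSO after 5 h plating, incubated 16 h at 37 C. Beta-lactamase read via 2 h room-temperature LiveBLAzer B/G FRET substrate, fluorescence intensity.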

[20] = cAMP Responsive Elements (CRE) small molecule agonists, cell-based qHTS assay (AID 1963590)
Outline: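 CRE-bla HEK 293T cells, 2,000/well in DMEM with 10% dialyzed FBS and 25 mM HEPES, pre-incubated 18 h at 37 C, then exposed to compound 3 h at 37 C. Beta-lactamase reporter read with LiveBLAzer B/G FRET substrate after 2 h at room temperature.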

Measured: Potency

Chain of Gonadotropin-releasing hormone receptor (Homo sapiens) (P30968 whole entry, looked up): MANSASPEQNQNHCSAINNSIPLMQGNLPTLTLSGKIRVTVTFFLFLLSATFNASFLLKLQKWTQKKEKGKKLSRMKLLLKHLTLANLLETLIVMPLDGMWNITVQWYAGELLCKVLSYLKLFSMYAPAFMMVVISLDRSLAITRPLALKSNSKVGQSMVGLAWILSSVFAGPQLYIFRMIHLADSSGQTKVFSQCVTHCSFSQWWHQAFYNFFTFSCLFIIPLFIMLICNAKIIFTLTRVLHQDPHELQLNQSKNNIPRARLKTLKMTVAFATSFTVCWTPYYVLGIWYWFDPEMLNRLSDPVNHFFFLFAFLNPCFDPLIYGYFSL
Chain of 5-hydroxytryptamine receptor 2A (Homo sapiens) (P28223 whole entry, looked up): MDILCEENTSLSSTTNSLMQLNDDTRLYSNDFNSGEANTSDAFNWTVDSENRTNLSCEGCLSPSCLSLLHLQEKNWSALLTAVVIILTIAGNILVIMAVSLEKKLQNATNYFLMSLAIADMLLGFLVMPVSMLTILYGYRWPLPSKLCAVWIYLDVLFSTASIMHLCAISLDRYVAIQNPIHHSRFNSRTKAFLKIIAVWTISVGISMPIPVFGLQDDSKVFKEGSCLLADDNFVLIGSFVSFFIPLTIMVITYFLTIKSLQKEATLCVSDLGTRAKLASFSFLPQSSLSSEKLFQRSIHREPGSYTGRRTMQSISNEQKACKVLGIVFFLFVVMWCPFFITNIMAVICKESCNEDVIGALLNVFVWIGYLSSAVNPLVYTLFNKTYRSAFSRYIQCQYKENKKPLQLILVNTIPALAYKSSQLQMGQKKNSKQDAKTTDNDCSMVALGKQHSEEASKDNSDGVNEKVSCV
Chain of D(2) dopamine receptor (Homo sapiens) (P14416 whole entry, looked up): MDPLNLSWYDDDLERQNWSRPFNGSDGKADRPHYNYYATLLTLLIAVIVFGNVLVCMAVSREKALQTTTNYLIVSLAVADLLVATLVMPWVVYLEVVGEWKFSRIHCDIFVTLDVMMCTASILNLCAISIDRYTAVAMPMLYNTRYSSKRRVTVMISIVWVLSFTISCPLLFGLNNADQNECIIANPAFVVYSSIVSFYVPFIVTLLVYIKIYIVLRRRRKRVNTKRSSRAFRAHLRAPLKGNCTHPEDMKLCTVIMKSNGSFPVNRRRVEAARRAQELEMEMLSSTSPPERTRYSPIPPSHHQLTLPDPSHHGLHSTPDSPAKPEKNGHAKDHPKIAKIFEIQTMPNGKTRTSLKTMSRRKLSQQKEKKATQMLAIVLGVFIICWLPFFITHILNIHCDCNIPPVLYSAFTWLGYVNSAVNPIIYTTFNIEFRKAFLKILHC
Chain of KiSS-1 receptor (Homo sapiens) (Q969F8 whole entry, looked up): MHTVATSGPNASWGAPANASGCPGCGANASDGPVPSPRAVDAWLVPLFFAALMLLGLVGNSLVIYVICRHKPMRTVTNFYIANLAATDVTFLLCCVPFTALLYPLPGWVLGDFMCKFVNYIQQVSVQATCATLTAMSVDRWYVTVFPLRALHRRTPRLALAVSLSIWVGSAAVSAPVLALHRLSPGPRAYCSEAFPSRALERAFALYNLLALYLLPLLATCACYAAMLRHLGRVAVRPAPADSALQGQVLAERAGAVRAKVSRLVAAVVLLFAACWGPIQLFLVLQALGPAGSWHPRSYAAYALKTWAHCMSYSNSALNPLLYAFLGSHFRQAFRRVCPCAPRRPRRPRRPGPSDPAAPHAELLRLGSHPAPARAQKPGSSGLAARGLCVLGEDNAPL
Chain of Muscarinic acetylcholine receptor M1 (Homo sapiens) (P11229 whole entry, looked up): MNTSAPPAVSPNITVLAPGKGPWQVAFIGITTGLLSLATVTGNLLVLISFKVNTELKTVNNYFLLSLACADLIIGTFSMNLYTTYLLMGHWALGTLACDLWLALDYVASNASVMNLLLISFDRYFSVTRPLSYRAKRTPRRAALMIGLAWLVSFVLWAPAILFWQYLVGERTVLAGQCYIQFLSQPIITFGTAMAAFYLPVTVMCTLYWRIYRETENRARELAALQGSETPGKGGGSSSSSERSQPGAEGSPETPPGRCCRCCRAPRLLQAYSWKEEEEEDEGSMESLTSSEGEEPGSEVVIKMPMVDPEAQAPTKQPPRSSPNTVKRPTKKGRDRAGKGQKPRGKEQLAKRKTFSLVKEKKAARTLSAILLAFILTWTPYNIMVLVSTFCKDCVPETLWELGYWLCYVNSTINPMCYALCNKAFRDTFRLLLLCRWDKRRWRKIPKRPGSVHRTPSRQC
Chain of Beta-2 adrenergic receptor (Homo sapiens) (P07550 whole entry, looked up): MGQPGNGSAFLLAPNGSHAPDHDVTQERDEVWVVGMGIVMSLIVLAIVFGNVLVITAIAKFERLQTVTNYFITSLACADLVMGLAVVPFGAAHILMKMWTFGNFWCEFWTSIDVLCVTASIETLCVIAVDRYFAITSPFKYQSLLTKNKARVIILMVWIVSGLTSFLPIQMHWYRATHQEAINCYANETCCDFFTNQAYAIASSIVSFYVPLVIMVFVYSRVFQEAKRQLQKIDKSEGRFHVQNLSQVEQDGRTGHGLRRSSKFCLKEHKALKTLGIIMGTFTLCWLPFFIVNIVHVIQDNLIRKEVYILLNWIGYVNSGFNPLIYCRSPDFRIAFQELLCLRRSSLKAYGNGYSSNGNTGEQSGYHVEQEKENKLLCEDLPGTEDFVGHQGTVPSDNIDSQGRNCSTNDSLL

COC1=CC(=O)O[C@@H](CCc2ccccc2)C1
not listed: [19] | [20]
inactive: all other assays above

O=C(CCl)Nc1ccccc1
active: [1] 21.7 µM | [2] 15.4 µM
not listed: [19] | [20]
inactive: all other assays above

CCN(CC)C(=O)Cl
not listed: [11]
inactive: all other assays above

O=C(N[C@H]1CN2CCC1CC2)c1cc2ccoc2cn1
not listed: [11] | [12] | [13] | [15]
inactive: all other assays above

CC#Cc1cc(C)nc(Nc2ccccc2)n1
active: [2] 48.5 µM
not listed: [11] | [16] | [17]
inactive: all other assays above

CCOC(=O)C1(c2ccccc2)CCN(CCc2ccc(N)cc2)CC1
not listed: [11] | [13] | [17]
inactive: all other assays above

CCC(C(N)=O)N1CCCC1=O (centres undefined)
not listed: [19]
inactive: all other assays above
